High-throughput results (PubChem)
EPAC2 antag: Validation qHTS for antagonist of cAMP-regulated guanine nucleotide exchange factor 4 (EPAC2). AID 1645886, 2021. Potency, µM (titrated, usually from 112 µM), for the others: top-dose activity, negative = inhibition, hits mostly inhibitors. EPAC2 Rap1B BODIPY-GDP exchange, fluorescence. hit rate 1.7% among 16,000;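 further: 100% = activation by cAMP agonist control; nearly all actives have a fitted effect of over 40% in size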
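Fluorescent exchange read-out: 100 nM EPAC2 with 250 nM RAP1B–BODIPY-GDP and 50 uM GDP; BODIPY-GDP release lowers fluorescence. Read at 480/540 nm every 5 min for 30 min at room temperature; normalized to 6.5 mM cAMP.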
EPAC1 agonist: Validation qHTS for agonist of cAMP-regulated guanine nucleotide exchange factor 3 (EPAC1); Rap guanine nucleotide exchange factor 3 (Homo sapiens), O95398; EPAC1 Rap1b BODIPY-GDP exchange, fluorescence; Potency, µM, for the others: max response, positive = active, usual class: activators; hit rate 1% among 16,000; AID 1645883, 2021; further: nearly all actives have a fitted effect of over 70% in size
Starred values were filed as active, the others as inactive; i = inactive; ? = inconclusive; ! = a repeat was not active; [ ] = remark or other dose. Compounds with a hit are over-represented: about 2.9% of the library has one in this group of screens. The call rests on the fitted dose curve; in most records, active means well fitted curve in the direction sought with a large enough effect; inconclusive means small, poorly fitted or top-dose-only effect, or another doubt; inactive means no such curve, though single readings can be large; an effect the other way counts as inactive or inconclusive. Unless noted, on the % scale 0 is the no-effect control and ±100 the full control effect; potency means the concentration at half of the fitted maximal effect.

SMILES	EPAC2 antag	EPAC1 agonist
O=C(c1cnccn1)N1CCC2(CCCN(C(c3ccccc3)c3ccccc3)C2)CC1	?	-34%
COc1ccccc1-c1nc(N(C)Cc2ccco2)c2ccccc2n1	?	-1%
C=C1[C@@H]2CC[C@@H](C2)C1(C)C	1%	-42%
CCOC(=O)N1CCN(Cc2ccc3c(c2)CN(C(=O)c2ccc(C#CC(C)(C)O)o2)CCO3)CC1	?	0%
c1ccc(-c2onc(-c3ccco3)c2-c2ccc3c(c2)OCO3)cc1	-18%	112µM*
Cc1cc(NC(=O)Nc2ccc3c(ccn3C)c2)sn1	?	2%
COc1cccc(C(=O)NCc2nc(-c3cccc(NC(=O)c4ccoc4C)c3)oc2C)c1OC	-8%	11%
CO[C@H]1C=CO[C@@]2(C)Oc3c(C)c(O)c4c(O)c(c5c(nc6cc(C)ccn65)c4c3C2=O)NC(=O)/C(C)=C\C=C[C@H](C)[C@H](O)[C@@H](C)[C@@H](O)[C@@H](C)[C@H](OC(C)=O)[C@@H]1C	-27%	-50%
OCCN(CCO)c1nc(N2CCCCC2)c2nc(N(CCO)CCO)nc(N3CCCCC3)c2n1	?	35µM*!
CCCCCCOc1ccccc1C(N)=O	?	-10%
COc1ccccc1N1CCN(c2nc(CNC(=O)C3CC34CCCC4)nc3ccccc23)CC1 (centres undefined)	?	14%
COc1ccc(C(=O)N2CCC3(CCCN(c4ccccc4)C3)CC2)cc1	-20%	-20%
COC(=O)c1cc(CNC(=O)c2ccc3ncccc3c2)cc(NC(=O)c2ccccc2Cl)c1	-10%	-18%
O=C(c1csnn1)N1CCC2(CC1)CN(c1ccccc1)C2	-9%	-38%
C[n+]1c2cc(N)ccc2cc2ccc(N)cc21 (tested in a mixture with another compound)	i	25µM*
O=c1oc2c(O)c(O)cc3c(=O)oc4c(O)c(O)cc1c4c23	i	79µM*!
COc1ccccc1N1CCN(c2nc(CNC(=O)c3sc(C)nc3C)nc3ccccc23)CC1	-8%	-5%
CC(=O)C[C@H]1c2cc(C(F)(F)F)ccc2S(=O)(=O)N1Cc1ccccc1	?	22%
COC(=O)[C@H]1[C@H]2C[C@@H]3c4[nH]c5cc(OC)ccc5c4CCN3C[C@H]2C[C@@H](OC(=O)COc2ccc(OC)cc2)[C@@H]1OC	-2%	1%
C=CC(C1=CC(=O)C(OC)=CC1=O)c1ccc(OC)cc1 (centres undefined)	?	-18%
CO[C@H]1C=CO[C@@]2(C)Oc3c(C)c(O)c4c(O)c(cc(O)c4c3C2=O)NC(=O)/C(C)=C\C=C/[C@H](C)[C@H](O)[C@@H](C)[C@@H](O)[C@@H](C)[C@H](OC(C)=O)[C@@H]1C	-16%	-12%
COC(=O)[C@H]1[C@@H]2C[C@@H]3c4[nH]c5ccccc5c4CCN3C[C@H]2CC[C@H]1O	-7%	-3%
COCC(=O)N1CCC2(CC1)CCN(C(=O)Nc1cccc(C#N)c1)CC2	-21%	126µM*
Cc1cc(N(C)C)c(C)cc1/C=C/c1ccnc2ccccc12	251%	112µM*
Cc1nc2ccccc2nc1CN1CCOc2ccc(C(C)(O)COc3ccccc3)cc2C1 (centres undefined)	-26%	22%
SMILES	EPAC2 antag	EPAC1 agonist
O=C(c1cccc(F)c1)N1CCC[C@@]2(CCN(c3cccc(-c4ccccc4)c3)C2)C1	-28%	-39%
CC#CCC(C)[C@H](O)/C=C/[C@@H]1[C@H]2c3cccc(CCCC(=O)O)c3O[C@H]2C[C@H]1O (some centres undefined)	-16%	15%
COc1cccc(-c2nc(NCc3ccccc3OC)c3ccccc3n2)c1	-23%	?
C=Nc1ccc(/C=C/c2ccnc3ccccc23)cc1	28%	100µM*
CC(C)CN(C[C@@H](O)[C@H](Cc1ccccc1)NC(=O)O[C@@H]1CCOC1)S(=O)(=O)c1ccc(N)cc1	-5%	-13%
c1cnc2cc3c(cc2n1)[C@@H]1CNC[C@H]3C1	-3%	10%
COc1cc(-c2coc3cc(O[C@H]4OC(CO)C(O)C(O)C4O)c(OC)c(O)c3c2=O)cc(O)c1OC (some centres undefined)	-7%	20%
C/C(=C(\CCOC(=O)c1ccccc1)SS/C(CCOC(=O)c1ccccc1)=C(/C)N(C=O)Cc1cnc(C)nc1N)N(C=O)Cc1cnc(C)nc1N	-3%	9%
CC(C)Cc1nc2cc(NS(=O)(=O)N(C)C)cc(C(=O)N3CCOc4ccccc4C3)c2n1C	-15%	0%
Nc1ccc(O)cc1	?	8%
CC(C)c1c(O)ccc2c1CCC1[C@@](C)(CO)CCC[C@@]21C (some centres undefined)	-22%	28%
CC(C)=CCc1c2c(c3occ(-c4ccc(O)c(O)c4)c(=O)c3c1O)C=CC(C)(C)O2	25µM*	-151%
CCN1\C(=C/C=C/C=C/c2sc3ccccc3[n+]2CC)Sc2ccccc21	?	-136%
CCCCCCCN(c1ccccc1)C1C[C@H]2CCCC(=O)N3CC[C@@H](C1)[C@@H]23 (some centres undefined)	?	-21%
CC(C)=CCc1c(O)cc(O)c2c1O[C@H](c1ccccc1)CC2=O	50µM*	?
CCc1oc2ccccc2c1C(=O)c1cc(Br)c(O)c(Br)c1	45µM*	-42%
COC(=O)C1=C(C)NC(C)=C([N+](=O)[O-])[C@@H]1c1ccccc1C(F)(F)F	40µM*	-14%
CCCCN(CCCC)C(=S)[S-].CCCCN(CCCC)C(=S)[S-].[Zn+2]	21%	-6%
COc1ccc(-c2oc3ccccc3c(=O)c2O)cc1	-10%	-5%
COCCn1c(=O)c(-c2cn(C)c3ccccc23)nc2cnc(N3CCOCC3)nc21	-10%	-20%
COc1ccc(C(=O)N2CCCC(c3nc(SCc4ccccn4)ncc3C)C2)cc1F (centres undefined)	?	-17%
CC(=O)N1CCC2(CC1)CCN(C(c1ccccc1)c1ccccc1)CC2	-30%	-63%
COc1ccccc1CNc1nc(-c2cccc(C#N)c2)nc2ccccc12	-17%	100µM*
COC(=O)Nc1nc2ccc(C(=O)c3ccccc3)cc2[nH]1	-11%[56.6 µM]	-26%
COC(=O)C1=C(C)NC(C)=C(C(=O)OCC(C)C)C1c1ccccc1[N+](=O)[O-] (centres undefined)	?	-72%
SMILES	EPAC2 antag	EPAC1 agonist
COc1cccc(C2(CC(=O)N3CCN(c4ccccc4O)CC3)CC(=O)N(C3CCCC3)C2=O)c1 (centres undefined)	?	7%
Cn1cccc1C(=O)N1CCC2(CCCN(c3cccc(-c4ccccc4)c3)C2)CC1	-11%	112µM*
COc1ccc(C(Cl)=C(c2ccc(OC)cc2)c2ccc(OC)cc2)cc1	3.2µM*!	?
COc1ccccc1CNc1nc(-c2ccc3c(c2)OCO3)nc2ccccc12	-23%	100µM*
COC(=O)C[C@H]1c2ccc(C(F)(F)F)cc2S(=O)(=O)N1Cc1ccccc1	25µM*	-5%
CC(C)(Sc1ccc(CCN(CCCCC2CCCCC2)C(=O)NC2CCCCC2)cc1)C(=O)O	45µM*!	-4%
